Data: PubChem BioAssay AID1159580 (chemical genetic matrix, 2015)
The whole screen tested about 5,500 compounds, of which about 2,000 (36%) were called active. Roughly 18% stayed inconclusive and do not appear here. Cut-off read from the data, not from the text of the source: active = normalized growth mostly below about 0.91 (no sharp cut-off); inconclusive = no clear call, values can overlap the other calls; inactive = mostly above about 0.92. Some of the results follow.

Test: chemical genetic growth profiling, strain panel (AID 1159580);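 note: tested at 20 µM; growth read once vehicle control cultures reached saturation at 30 °C; 1 = growth at the plate median or of vehicle wells; lower values mean less growth of the strain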
Conditions: growth OD

Measured: normalized growth

N#CC(c1ccccc1)N1CCCCC1 (stereo not drawn)
inactive: S. cerevisiae deletion strains, locus YAL013W, strain DEP1, active compounds read low 1.04 | S. cerevisiae deletion strains, locus YBR229C, strain ROT2, active compounds read low 0.995 | S. cerevisiae deletion strains, locus YDL101C, strain DUN1, active compounds read low 1 | S. cerevisiae deletion strains, locus YDL134C, strain PPH21, active compounds read low 0.99 | S. cerevisiae deletion strains, locus YDR150W, strain NUM1, active compounds read low 0.964 | S. cerevisiae deletion strains, locus YEL061C, strain CIN8, active compounds read low 1.02 | S. cerevisiae deletion strains, locus YGR078C, strain PAC10, active compounds read low 1 | S. cerevisiae deletion strains, locus YHR030C, strain SLT2, active compounds read low 1.04 | S. cerevisiae deletion strains, locus YHR087W, strain rtc3, active compounds read low 0.995 | S. cerevisiae deletion strains, locus YJR043C, strain POL32, active compounds read low 0.994 | S. cerevisiae deletion strains, locus YJR075W, strain HOC1, active compounds read low 0.984 | S. cerevisiae deletion strains, locus YKL190W, strain CNB1, active compounds read low 0.99 | S. cerevisiae deletion strains, locus YLR039C, strain RIC1, active compounds read low 0.969 | S. cerevisiae deletion strains, locus YLR058C, strain SHM2 (second series), active compounds read low 0.987 | S. cerevisiae deletion strains, locus YLR085C, strain ARP6, active compounds read low 1.02 | S. cerevisiae deletion strains, locus YLR262C, strain YPT6, active compounds read low 1.02 | S. cerevisiae deletion strains, locus YML094W, strain GIM5, active compounds read low 1.02 | S. cerevisiae deletion strains, locus YMR219W, strain ESC1, active compounds read low 1.01 | S. cerevisiae deletion strains, locus YMR263W, strain SAP30, active compounds read low 1.01 | S. cerevisiae deletion strains, locus YMR307W, strain GAS1, active compounds read low 0.928 | S. cerevisiae deletion strains, locus YNL153C, strain GIM3, active compounds read low 1 | S. cerevisiae deletion strains, locus YNL298W, strain CLA4 (second series), active compounds read low 0.985 | S. cerevisiae deletion strains, locus YNL322C, strain KRE1, active compounds read low 1.01 | S. cerevisiae deletion strains, locus YNR030W, strain Alg12, active compounds read low 1 | S. cerevisiae deletion strains, locus YPL055C, strain LGE1, active compounds read low 1.03 | S. cerevisiae deletion strains, locus YPL241C, strain CIN2, active compounds read low 0.975 | S. cerevisiae deletion strains, locus YPR135W, strain CTF4, active compounds read low 1.19 | S. cerevisiae strains, strain wild type, active compounds read low 0.985
